Results on 53 compounds are retold here after ChEMBL document CHEMBL4513216, “Probing the Open Global Health Chemical Diversity Library for Multistage-Active Starting Points for Next-Generation Antimalarials” (ACS Infect Dis, 2020).

About 2,700 (4%) of roughly 68,000 compounds showed an effect of 50% or more. The list comes from a sample in which strong results are over-represented; it also holds similar structures and randomly drawn compounds.

The experiment relates to Plasmodium berghei. Nature of the experiment: Screen against P. berghei liver stage (PbLuc), transformed with Luciferase, at 2uM. The note with it: tested at 2 uM. The format is functional, HepG2.
Consider `CC(C)CN1CCC2(C=C(C(=O)NC3CC3)c3ccccc32)CC1`, for which the INHIBITION was -14.63%.

Turning to `CCN1CCN(Cc2ccnc(-c3cccnc3)n2)CC1`, the INHIBITION was found to be 15.58%.

As for `Cc1ccccc1N1CCN(C(=O)CCc2nncn2C)C(C)C1` (stereo not drawn), the INHIBITION came out at -38.81%.

With `Cc1cc(=O)[nH]c(SCC(=O)N(C)CC2Cc3ccccc3CN2C)n1` (stereo not drawn), the INHIBITION was -15.36%.

As to `CCN(Cc1nnnn1C1CC1)c1cc(C)ccc1C`, the INHIBITION worked out at 55.43%.

On to `CC1=Nc2c(c(O)nn2C2CCOCC2)C(c2cccnc2)S1` (stereo not drawn), for which the INHIBITION was found to be 18.76%.

For `Nc1cc2c(nn1)CCN(C(=O)CC1CCCCC1)C2`, the INHIBITION stood at 38.76%.

Turning to `O=C(c1cc(F)ccc1O)N1CCN(C(=O)C2CCC2)CC1`, the INHIBITION turned out to be -10%.

For `Fc1cccc(-c2nnn3c2COC(CNc2ncccn2)C3)c1` (stereo not drawn), the INHIBITION turned out to be 39.47%.

With `CC(C)Cc1nc(CCn2cncn2)n(-c2ccc3c(c2)OCCO3)n1`, the INHIBITION was found to be 61.14%.

As for `Cc1cnc(C(=O)N2CCC3(CC2)CC(c2ccccc2)C(=O)N3)cn1` (stereo not drawn), the INHIBITION is listed as -6.21%.

For the compound `O=S(=O)(c1cc(F)cc(F)c1)N1CCC(Oc2ccc(Cl)cn2)CC1`, the INHIBITION was determined as 20.5%.

With `CCOCCn1c(=O)[nH]c2cc(C(=O)N(C)Cc3cc(C)[nH]n3)ccc21`, the INHIBITION was 14.24%.

In the case of `Cc1nnc(SCCC(=O)N(C)Cc2ccc(F)cc2F)[nH]1`, the INHIBITION was 10.05%.

For `Cc1nn(C)c(C)c1C1CCCN1Cc1nc(C)c2ccccc2n1` (stereo not drawn), the INHIBITION is reported as 5.1%.

For the compound `COc1ncccc1NC(=O)N(Cc1ccco1)C1CC1`, the INHIBITION is reported as 20.93%.

On to `CN1[C@@H](C(=O)NCC2CC2)C[C@@H]2CN(Cc3ccoc3)C[C@@H]21`, for which the INHIBITION is 40.83%.

For the compound `CCCOc1cc(C)ccc1NC(=O)N(C)C`, the INHIBITION is -59.32%.

For the compound `CS(=O)(=O)N[C@@H]1CN(C(=O)c2cccnc2)[C@@H]2CCCO[C@@H]21`, the INHIBITION is listed as -13.61%.

Turning to `CS(=O)(=O)CCC(=O)NC1(c2cccc(C(F)(F)F)c2)CCC1`, the INHIBITION is 61%.

Consider `Cc1nn(C)c(C)c1CC(=O)N1CCCC(n2ccnc2C)C1` (stereo not drawn), for which the INHIBITION is reported as 45.83%.

`Cc1noc(C)c1CNc1cccc(C(=O)N2CCCC(O)C2)c1` (stereo not drawn): the INHIBITION is -82.3%.

On to `O=C1Nc2ccccc2CC12CCCN2Cc1ccc(C(F)(F)F)cc1` (stereo not drawn), for which the INHIBITION is reported as -27.83%.

`COCCN1CCCn2cnc(CNC(=O)N(C)C)c2C1`: the INHIBITION is 2.33%.

Consider `CCN1CCN(c2ccc(CNC(=O)c3cc(C)on3)cn2)CC1`, for which the INHIBITION was 23.24%.

Regarding `CC(C)c1ccc(CS(=O)(=O)Cc2nc(N)nc(N(C)C)n2)cc1`, the INHIBITION stood at 64.9%.

With `CS(=O)(=O)NCCC(=O)N1Cc2cnc(-c3ccccc3)nc2C1`, the INHIBITION was -49.29%.

As to `CCC(C)(CC(=O)OC)NC(=O)c1ccc(C(C)=O)cc1` (stereo not drawn), the INHIBITION came out at 27.85%.

For the compound `CN(C)CCN1CCC2(CCN(C(=O)c3cccnc3)CC2)C1=O`, the INHIBITION is given as 6.66%.

`O=C(c1cncs1)N1CCC(Cc2cnc3[nH]ccc3c2)CC1`: the INHIBITION is given as -11.64%.

With `CO[C@H]1CN(C(=O)c2cn3cc(C)ccc3n2)CC[C@@]12CCCO2`, the INHIBITION was 80.88%.

Regarding `NC(=O)c1cnn2c1NCC(CNCC1(c3ccccc3)CCCC1)C2` (stereo not drawn), the INHIBITION is -181.66%.

On to `COCC1CCN(c2ccnc3ccsc23)C1` (stereo not drawn), for which the INHIBITION is 15.84%.

Take `Cc1cc(NC(=O)c2ccc(F)cc2Br)n(C)n1`: the INHIBITION is on record as -0.9%.

In the case of `O=C(CN1CCCC(c2ncc[nH]2)C1)NCC(F)(F)F` (stereo not drawn), the INHIBITION is listed as 51.23%.

In the case of `CN(C)c1ncccc1N(C)C(=O)Cn1cc(-c2ccccc2)nn1`, the INHIBITION turned out to be -34.37%.

`CC(C)=CCN1CCN(C(=O)c2snnc2C)[C@H]2CS(=O)(=O)C[C@H]21`: the INHIBITION is recorded as 51.38%.

For the compound `O=C(Cc1csc(-c2ccco2)n1)N1CCN(CCO)CC1`, the INHIBITION is -27.91%.

Regarding `COCCN1CCC2(CC1)CN(C(=O)Cc1cccnc1)CCO2`, the INHIBITION was 35.89%.

With `CCn1nccc1CNC(=O)CCC1CCCC1`, the INHIBITION is 59.21%.

With `O=S(=O)(c1ccccc1)N1CCC2(CCCN2Cc2cccc(Cl)c2)C1` (stereo not drawn), the INHIBITION is recorded as 35.26%.

For the compound `NCc1cccc(-c2cccnc2C(=O)NCCCN2CCOCC2)c1`, the INHIBITION is on record as 3.63%.

Regarding `CS(=O)(=O)NCCCN1CCCC1c1ccccc1` (stereo not drawn), the INHIBITION was 42.11%.

Turning to `CCCOc1ccc(CNC2CCCc3c2cnn3CC)cc1OC` (stereo not drawn), the INHIBITION came to 33.01%.

For the compound `O=C(Cn1ccc(=O)[nH]c1=O)NCc1cccnc1OCC(F)(F)F`, the INHIBITION is reported as 51.76%.

Take `O=C(CCCc1nnc(-c2ccccc2)o1)N1CCN(CCO)CC1`: the INHIBITION is on record as 36.65%.

Turning to `CCOCC1CN(C(=O)c2ccncn2)Cc2cnn(CC)c21` (stereo not drawn), the INHIBITION worked out at 4.99%.

`CC(C)Nc1cccc(CC2CCN(S(C)(=O)=O)CC2)n1`: the INHIBITION is listed as 52.82%.

For the compound `Cc1ccc(-c2nc(CN3CCN(CC(=O)N(C)C)CC3)cs2)o1`, the INHIBITION is 4.18%.

For the compound `CCOCCOC(C)C(=O)Nc1ccc2ccn(CCN(C)C)c2c1` (stereo not drawn), the INHIBITION is given as 27.32%.

`Cc1ccccc1CS(=O)(=O)CC(=O)N(C)Cc1ccccc1F`: the INHIBITION is -38.35%.

`FC(F)(F)c1ccnc(N2CCC(c3nccn3CC3CC3)CC2)n1`: the INHIBITION amounted to -0.62%.

With `Cc1cccc2cc(CO)c(N3Cc4cnc(C(C)(C)C)nc4C3)nc12`, the INHIBITION is reported as 30.89%.
